Results from the supplement of paper PMC11732987, “Enantioselective OTUD7B fragment discovery through chemoproteomics screening and high-throughput optimisation” (Communications Chemistry, 2025).

The compounds below were run against T1, FAM105A (UniProt Q9NUU6) (assay: log2 ratio of Biotin-Ahx-Ub-VS probe labelling (fragment/DMSO); higher = less target engagement (more negative = stronger competition), active = hit call of the paper (q ≤ 0.05, log2 ratio ≤ -1)). Conditions: compound concentration: 200 uM; treatment time: 3 h.
T1 sequence (whole entry): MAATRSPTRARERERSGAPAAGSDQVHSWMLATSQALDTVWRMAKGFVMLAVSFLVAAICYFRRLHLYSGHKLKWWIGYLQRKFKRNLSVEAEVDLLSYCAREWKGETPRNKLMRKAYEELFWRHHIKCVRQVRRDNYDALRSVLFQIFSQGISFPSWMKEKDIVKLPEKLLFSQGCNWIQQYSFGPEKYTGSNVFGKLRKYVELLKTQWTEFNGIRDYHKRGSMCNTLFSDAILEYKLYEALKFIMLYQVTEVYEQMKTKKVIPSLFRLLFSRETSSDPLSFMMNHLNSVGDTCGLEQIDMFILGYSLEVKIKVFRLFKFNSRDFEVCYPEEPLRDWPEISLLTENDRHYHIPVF
Summary of the method: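 HEK293T lysate, 495 µg per sample in Tris/CHAPS/IGEPAL buffer with protease inhibitors, was treated in triplicate with fragment at 200 µM or vehicle for 3 h and then with Biotin-Ahx-Ub-VS at 0.5 µM final for 1 h. Labelled DUBs were NeutrAvidin-enriched, digested with LysC and trypsin, and run by diaPASEF LC-MS/MS. Spectronaut label-free quantities were global-median-normalised, and values are average log2 fragment/vehicle ratios by unpaired t-test on proteins with ≥2 unique peptides.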

log2 ratio of Biotin-Ahx-Ub-VS probe labelling, inactive:
COc1cc(Cl)c(C)cc1NC(=O)CCl 0.159
Cl.O=C(CCl)N1CCN(Cc2ccccc2)CC1 -0.0745
Cc1nc(CN2CCN(C(=O)CCl)CC2)cs1 0.151
O=C(CCl)Nc1cc(Cl)ccc1C(=O)O -0.0511
CN(C(=O)CCl)c1nc2ccccc2s1 0.108
O=C(CCl)NCCc1cccc2ccccc12 0.159
CCCn1nccc1NC(=O)CCl 0.145
CNC(=O)C1CCN(C(=O)CCl)CC1 0.31
O=C(CCl)N1CCOC(c2cccc(F)c2)C1 (stereo unspecified) -0.167
Cc1c(C#N)c(NC(=O)CCl)n(Cc2ccco2)c1C -0.107
O=C(CCl)N1CCC(C(=O)N2CCCCCC2)CC1 -0.0217
CN1C(=O)c2ccc(NC(=O)CCl)cc2C1=O -0.33
C[C@H]1CN(C(=O)CCl)CCN1C(=O)c1cnn(C)c1.Cl 0.375
CC1(NC(=O)CCl)CCS(=O)(=O)C1 (stereo unspecified) 0.0573
O=C(CCl)NCc1ccc(Cl)cc1 -0.347
O=C(CCl)Nc1ccc(N2CCCC2=O)cc1 0.0919
Cc1ncsc1CCNC(=O)CCl 0.185
Cc1cccc(C)c1NC(=O)CCl 0.266
Cc1cccc(C(CNC(=O)CCl)N2CCOCC2)c1.Cl (stereo unspecified) -0.778
Cc1cccc(NC(=O)CCl)c1C 0.19
Cc1cc(C2CCCN2C(=O)CCl)nn1C.Cl (stereo unspecified) 0.201
